# Most compounds without a hit are left out; they make up all but 6.1% or so of the library.
# D1 PAM: Potentiators of Human D1 Dopamine Receptor: qHTS | AID 504651, 2011 | potentiation, % at 10 µM | hit rate 0.036% among 360,000 | D(1A) dopamine receptor (Homo sapiens), P21728 | HEK293 TREx D1 cells, calcium flux, dopamine EC20 potentiation; in the data active = potentiation above about 30%; also: 0% is about no effect
# D1 ag: Allosteric Agonists of the Human D1 Dopamine Receptor: qHTS | HEK293 T-REx D1 cells, calcium flux, agonist mode | activation, % at 2 µM | hit rate 1% among 360,000; in the data active = activation above about 30%; also: 0% is about no effect
#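 Inducible HEK293 T-REx D1 cells, force-coupled to calcium signalling, were plated at 4000 cells/well with tetracycline and held overnight at 30 C. After no-wash calcium dye loading, compound-evoked calcium rise over 180 s flagged agonists.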
# D1 antag: Antagonist of Human D 1 Dopamine Receptor: qHTS; HEK293 TREx D1 cells, calcium flux, dopamine EC80; active compounds read low; activity change, negative = inhibition, % at 10 µM; hit rate 3.2% among 360,000; in the data active = activity change below about -30%; also: % is scaled to controls: 0 for no effect and ±100 for the full control effect
#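 Allosteric or orthosteric antagonism assessed as attenuation of the calcium response to EC80 dopamine, added 180 s after compound, in induced HEK293 Trex D1 cells loaded with no-wash calcium dye.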
# DRD3 antagonist: qHTS of D3 Dopamine Receptor Antagonist: qHTS; D3R cells, DiscoveRx beta-arrestin luminescence, antagonist mode; active compounds read low; D(3) dopamine receptor (Homo sapiens), P35462; hit rate 2.5% among 360,000; max response, negative = inhibition, %; AID 652054, 2013; in the data active = max response below about -50%; inconclusive = no clear call, values can overlap the other calls; also: % is scaled to controls: 0 for no effect and ±100 for the full control effect
#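 Cells plated overnight at 1500 cells/well, then exposed to library compounds with dopamine controls for 90 minutes at 37 degrees C. DiscoveRx reagent added for 30–60 minutes at room temperature; luminescence read, quantitative HTS format.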
# ERG Ets-DNA blk: qHTS for Small Molecule Inhibitors of the ERG Ets/DNA interaction. Transcriptional regulator ERG (Homo sapiens), P11308. fluorescence polarization, His-ERG Ets domain / labelled DNA. Potency, µM (top dose mostly 76.9 µM), for inactives: at the highest dose FP activity, negative = inhibition, usual class: inhibitors. hit rate 0.028% among 370,000. AID 624246, 2012; active = well fitted inhibition curve with a large enough effect in the polarisation, with a control signal flat; inconclusive = small, poorly fitted or top-dose-only effect, or effect the other way, or a change in a side signal; inactive = no such curve, though single readings can be large or run the other way; the % refers to the polarisation;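 also: polarization taken with two DNA probes labelled with fluorescein and Texas red; potency is read from the fitted curve at half-maximal effect; % of control where 0% means no effect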
# Target sequence (P11308 whole entry, looked up, the tested form may be a part): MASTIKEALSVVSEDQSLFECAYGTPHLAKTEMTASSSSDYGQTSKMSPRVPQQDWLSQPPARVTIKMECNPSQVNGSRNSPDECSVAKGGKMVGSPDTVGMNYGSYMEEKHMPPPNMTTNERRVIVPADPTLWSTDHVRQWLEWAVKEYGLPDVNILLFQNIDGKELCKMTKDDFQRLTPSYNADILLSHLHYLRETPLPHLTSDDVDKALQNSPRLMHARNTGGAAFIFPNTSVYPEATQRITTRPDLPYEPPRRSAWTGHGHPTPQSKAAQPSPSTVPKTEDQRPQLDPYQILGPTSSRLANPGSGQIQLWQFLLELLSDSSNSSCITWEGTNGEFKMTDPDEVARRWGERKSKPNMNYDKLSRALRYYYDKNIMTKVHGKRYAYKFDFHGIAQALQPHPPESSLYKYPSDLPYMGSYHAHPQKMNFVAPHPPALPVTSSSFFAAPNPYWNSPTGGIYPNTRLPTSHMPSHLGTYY
#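 His-tagged ERG Ets domain (1 uM in the protein solution; 300mM KCl, 50mM Tris-HCl, 1mM EDTA, 1mM DTT, pH 7.5) received compound, then a probe mix of 5 nM fluorescein-DNA and 100nM Texas-615-DNA. Fluorescence polarization was read for both dyes.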
# DRD3 agonist: qHTS of D3 Dopamine Receptor Agonist: qHTS. D(3) dopamine receptor (Homo sapiens), P35462. D3R DiscoveRx beta-arrestin cells, luminescence, 90 min. max activation, %. hit rate 0.58% among 410,000. AID 652048, 2013; in the data active = max activation above about 30%; also: 0% is about no effect
#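 Agonist-mode cell screen: cells plated at 1500/well and incubated overnight at 37 °C, then exposed to library compounds for 90 min at 37 °C. Detection reagent was added for 30–60 min at room temperature, and luminescence was read.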
# * = called active by the depositor; ? = inconclusive; nt = no result given.
SMILES,D1 PAM,D1 ag,D1 antag,DRD3 antagonist,ERG Ets-DNA blk,DRD3 agonist
Cc1nnc(NC(=O)CSc2nnc(CNC(=O)c3ccc(S(=O)(=O)N(C)C)cc3)o2)s1,-0.1,1.8,-3.2,5.3,29.3%,-0.2
O=C1C2CCCCN2C(=O)N1CCCCN1CCN(c2ccc([N+](=O)[O-])cc2)CC1 (stereo not given),-8.3,1.6,19.3,-18.4,-4.1%,-10.6
CCOCCOC(=O)C(C)Oc1ccc(Oc2nc(Cl)ccc2Cl)cc1 (stereo not given),-3.1,1.8,5.9,1.0,-2.5%,-4.7
O=C(NCc1ccc(F)cc1)C1CCN(C(=O)c2ccc(-n3ccc4ccccc43)s2)CC1,-5.0,2.5,-31.4*,nt,1.5%,0.7
O=c1cc(NC2CCCCCC2)[nH]c(=O)[nH]1,-6.2,3.4,-15.3,8.2,-0.1%,2.6
CCCCN(C(=O)c1ccc2c(c1)NC(=O)CS2)c1ccccc1,nt,10.0,-35.9*,4.5,-3.1%,-7.9
CSc1n[nH]c(=O)n1-c1ccc(Cl)cc1,-1.9,3.2,-22.8,1.4,-6.2%,6.5
CCCCn1c(O)c(N=NC(=O)c2ccco2)c2ccccc21,-14.7,0.8,9.0,12.9,-1.8%,-5.3
CC(C)C[C@H](NC(=O)c1[nH]cnc1C(=O)N[C@@H](C)C(=O)OCc1ccccc1)C(=O)OCc1ccccc1,nt,nt,nt,-5.8,6.4%,-2.4
CCCn1c(=O)c(C(=O)NNC(=O)c2ccc(Cl)cc2Cl)c(O)c2ccccc21,-6.0,41.2*,-12.9,0.5,-18.2%,0.9
COc1cc(OC)cc(C(=O)NNC(=O)c2ccc(-n3cncn3)c([N+](=O)[O-])c2)c1,5.5,5.9,12.7,7.5,5.7%,-2.4
CC(=O)c1c(C)n([O-])c2cc(C)ccc2[n+]1=O,-7.8,2.6,1.7,-51.0*,-6.6%,-3.4
CCOC(=O)c1c(C)[nH]c(C(=O)OCCOc2ccccc2C)c1C,4.8,3.0,0.1,6.6,5.8%,22.9
O=C(NCC(c1ccco1)N1CCN(c2ccccc2F)CC1)C(=O)NC1CCCC1 (stereo not given),-6.6,2.0,0.8,19.7,-1.4%,36.0*
Cc1ccccc1C(=O)NC1CCN(Cc2ccccc2)CC1,-7.0,1.1,-32.5*,-16.2,0.0%,-17.3
COc1ccccc1N/C=C/c1onc(C)c1[N+](=O)[O-],-3.0,140.1*,-12.4,-3.4,0.7%,-4.8
Cc1[nH][nH]c(=O)c1C(c1ccc(-c2ccc(Cl)cc2Cl)o1)c1c(C)[nH][nH]c1=O,-1.8,55.5*,-1.2,nt,nt,nt
CCC[C@@H](CN1CCC[C@H]1CN1C(N)=NC[C@@H]1Cc1ccccc1)N1C[C@@H]([C@H](C)CC)N(CCCC2CCCC2)C1=N,nt,nt,nt,-97.1*,-5.8%,-38.8
COc1cccc(NC(=O)CSc2nc3n[nH]c(C)c3c(=N)n2-c2cccc(OC)c2)c1,-9.0,2.2,-30.9*,59.6,-1.3%,8.3
CCCCCCCCCCCCCCCC[N+](C)(C)CCN(Cc1ccc(OC)cc1)c1ncccn1,0.0,8.7,25.9,-55.0*,-7.2%,-75.8
CC1c2ccccc2CN1NC(=O)c1ccc(Cl)c(S(N)(=O)=O)c1 (stereo not given),nt,nt,nt,nt,nt,51.3*
CN(C)CCCN(C(=O)c1ccc(C(=O)c2ccccc2)cc1)c1nc2c(F)cccc2s1,0.0,8.6,-7.5,-25.3,-7.8%,-14.1
Cc1ccc(OCCSc2nnc(-c3cccs3)n2C)cc1,-5.8,-1.2,3.0,13.3,-6.6%,1.1
Cc1oc(-c2ccccc2Cl)nc1CS(=O)CC(=O)NC1CC1 (stereo not given),-4.2,-0.1,-59.8*,-2.3,-2.9%,-7.2
C[C@H](NC(=O)c1nc[nH]c1C(=O)N[C@H](C)c1ccccc1)C(=O)OCc1ccccc1,-7.7,18.0,-33.0*,16.6,0.0%,9.7
SMILES,D1 PAM,D1 ag,D1 antag,DRD3 antagonist,ERG Ets-DNA blk,DRD3 agonist
Cn1c(O)c(/C=C2\C=NN=C2c2ccccc2)sc1=S,-7.0,3.0,-34.7*,-21.0,2.2%,-2.3
CC1CCN(S(=O)(=O)c2cccc(C(=O)NC3CCCC3)c2)CC1,-4.3,5.2,-13.6,-6.1,-11.3%,-0.8
CCOC(=O)c1sc(C)c2c1NC1(CCCCCC1)NC2=O,-1.6,0.1,-11.8,-4.4,6.0%,-3.9
COc1cc(CN2CCN(C(O)(c3ccccc3)c3ccccc3)CC2)cc(OC)c1OC,-12.8,9.2,-66.7*,-71.6*,-5.2%,-23.3
O=C(Nc1ccnn1C1CCN(CCCC2CCCC2)CC1)c1ccccc1,-1.1,7.4,4.8,-0.9,-9.2%,-12.5
O=C(Nc1ccccc1)N1CCN(c2nc(-c3ccccc3)ns2)CC1,-6.8,13.8,-8.0,10.6,-2.8%,35.5*
CCCCN(C(=O)c1cccc(S(=O)(=O)N(C)c2ccc(C)cc2)c1)c1c(N)n(CC(C)C)c(=O)[nH]c1=O,nt,nt,nt,-1.6,4.3%,-3.1
CCn1c(O)c(N=NC(=O)C2C(=O)NCC2c2ccccc2)c2ccccc21 (stereo not given),-2.5,1.0,-80.2*,-23.7,nt,-4.8
CCN1C(C(=O)c2ccccc2)=C(OC(=O)C(C)C)c2ccccc2S1(=O)=O,4.3,4.2,13.4,nt,0.9%,-25.9
O=C(NCc1ccccc1C(F)(F)F)C1CCC(=O)N(C2CCCCCC2)C1 (stereo not given),-1.3,6.2,-3.8,-5.1,-5.0%,-2.4
Cc1ccc(C(=O)NC(=S)Nc2ccc(Oc3ccc(Cl)cc3)cc2)cc1,0.3,10.3,-24.6,7.8,-0.2%,-11.7
CC(C)Sc1cc(N2CCCC2)nc(-c2ccccc2)n1,5.8,4.7,35.6,-15.0,-5.2%,-1.7
O=C1OCCN1C(=O)[C@H]1[C@H](c2ccccc2)C(c2cccc(Cl)c2)=NN1c1ccccc1,nt,nt,nt,2.1,0.1%,39.0*
COc1ccc(CCNC(=O)[C@@H](NC(=O)c2ccccc2F)C(C)C)cc1OC,1.7,1.9,3.7,-7.1,-13.1%,-5.0
Oc1ccc(CCNc2ncnc3ccc(Cl)cc23)cc1,-8.6,6.9,-40.2*,51.2,-26.5%,51.7*
O=C(CN1CCN(C/C=C/c2ccccc2)CC1)NC(=O)NC1CCCCC1,-0.5,5.6,-7.5,-65.4*,10.4%,-5.5
Cn1c(=O)c2c(nc(CN3CCN(Cc4ccccc4)CC3)n2Cc2cccc(Cl)c2)n(C)c1=O,-13.9,39.9*,0.6,-51.2*,-2.8%,-10.1
CC(C)NC(=O)Cn1c(=O)c2c(ncn2Cc2ccccc2)n(Cc2ccccc2)c1=O,10.3,0.0,14.2,3.7,7.2%,8.2
